Screen size: about 38,000 compounds; about 1,200 (3.2%) showed an effect of 50% or more. The median lay at about -58%. The sample as a whole holds a higher share of strong results than the screen did.

For this experiment, the system named is Plasmodium falciparum. The experiment can be described thus: Calibr Malaria Delayed Death Assay SOP. It counts as functional, organism-based. The arrangement: scale not given: in the data most compounds retested in dose-response had high values. Particulars: concentration 4.99e-06 (unit not given; other assays of the set use mol/L).
On to `CN(C)CCOCc1cncc2c1CCN(C(=O)C1CCOCC1)C2.O=C(O)C(F)(F)F.O=C(O)C(F)(F)F`, for which the “Percent Effect” value was -70.85%.

`O=C(O)C1(O)CCN(c2ccc3cccc(Cl)c3n2)CC1`: the “Percent Effect” value is -181.1%.

`Cc1nc(C)c(S(=O)(=O)NC(=O)c2cccs2)s1`: the “Percent Effect” value is given as -74.76%.

As to `OCCN1CCN(Cc2cc(Cl)cc3cccnc23)CC1`, the “Percent Effect” value is recorded as -35.44%.

Take `CNc1nnc(SCc2nnc(C(C)(C)C)o2)s1`: the “Percent Effect” value is -74.95%.

For `CCN1C[C@H]2[C@@H](C1)N(c1ncc(F)cn1)CC[C@H]2OC.O=C(O)C(F)(F)F.O=C(O)C(F)(F)F`, the “Percent Effect” value was 33.74%.

As for `Cc1nc(C)n(C2CCCN(C(=O)c3cn4cccnc4n3)C2)n1` (configuration not stated), the “Percent Effect” value is on record as -31.26%.

On to `C=C(C)COc1cccc(CNCCc2c[nH]cn2)c1`, for which the “Percent Effect” value is given as 26.04%.

For `O=C(CCCNCc1ccc(Cl)c2cccnc12)NC1CC1`, the “Percent Effect” value is recorded as 8.752%.

Take `Cc1cccc(-n2c(C)cc(=O)[nH]c2=O)c1C`: the “Percent Effect” value is recorded as -21.52%.

With `N#CCCSc1nnc(Cc2ccccc2F)o1`, the “Percent Effect” value is reported as 0.1656%.

Take `CCc1noc(CN2CCCC(Cn3nc(C)nc3C)C2)n1` (configuration not stated): the “Percent Effect” value is on record as -109.5%.

Take `CCc1nc(Nc2cccc(C(=O)NC)c2)c2c(n1)c(C)nn2CC`: the “Percent Effect” value was -106.8%.

`N#Cc1cccc(CNCCC(=O)N2CCc3sccc3C2)c1`: the “Percent Effect” value was 18.53%.

As for `O=C(NC1CCCN(CCCc2ccccc2)C1)c1ccncc1` (configuration not stated), the “Percent Effect” value is -32.27%.

Consider `O=S(=O)(CCNCc1cccc2c1OCCO2)N1CCOCC1`, for which the “Percent Effect” value is given as 10.69%.

For the molecule `Cc1cccc(C(C)C)c1NC(=O)NCCN(C(C)C)C(C)C`, the “Percent Effect” value is 37.4%.

Take `O=C(O)C(F)(F)F.O=C(O)C(F)(F)F.c1cnc(N2CC3(CCN(Cc4ccncc4)C3)C2)nc1`: the “Percent Effect” value was -113.7%.

Turning to `Cc1cc(N2CCCC2)nc(N(C)CCO)c1C#N`, the “Percent Effect” value is -125.9%.

Take `Cc1nc(NC(=O)c2nn(-c3ccc(F)cc3C)cc2O)n[nH]1`: the “Percent Effect” value is given as -112%.

For the molecule `c1ccc(-c2noc(CCCN3CCCC3Cn3cccn3)n2)cc1` (configuration not stated), the “Percent Effect” value turned out to be 29.02%.

As for `Cn1c(C2CC2)nc2c1CCN(CCOc1ccccc1C#N)C2`, the “Percent Effect” value is -3.674%.

Take `Cc1ccc(N2CCc3sc(C(=O)NCCN4CCCC4)cc32)nn1`: the “Percent Effect” value was -55.34%.

Regarding `COc1ccccc1COCC(O)CN(C)Cc1cccc(Cl)c1` (configuration not stated), the “Percent Effect” value is -103.6%.

As to `NC(=O)N1Cc2nccn2CC(Cn2ncccc2=O)C1` (configuration not stated), the “Percent Effect” value is listed as -152.6%.

Take `CCOc1ccccc1-c1noc(CN2CCCC(O)C2)n1` (configuration not stated): the “Percent Effect” value is given as -111.8%.

Regarding `Cn1cc(CNCCOc2ccc(F)c(F)c2)c(-c2cccnc2)n1`, the “Percent Effect” value turned out to be 53.44%.

For `NC1CCCCN(Cc2cc(-c3ccccc3OC(F)(F)F)no2)C1` (configuration not stated), the “Percent Effect” value is reported as 70.63%.

With `CCOc1ccc(CNC(C)c2cccc(S(=O)(=O)NC)c2)cc1` (configuration not stated), the “Percent Effect” value is reported as 46.18%.

Take `CC(c1cc(F)ccc1F)N1CCN(Cc2nccn2C)CC1` (configuration not stated): the “Percent Effect” value is recorded as -48.8%.

Turning to `COc1cc2nc(NCc3cc(C)on3)nc(N)c2cc1OC`, the “Percent Effect” value turned out to be 61%.

As for `O=C(CC1CCCC1)N1C[C@@H]2CCN(c3cccnc3)C[C@@H]2C1.O=C(O)C(F)(F)F`, the “Percent Effect” value is on record as -61.89%.

As to `CC(C)[C@@H]1CN(CCCOc2ccc(F)cc2)C[C@H]1NS(C)(=O)=O`, the “Percent Effect” value amounted to 53.48%.

As to `COc1ccc(C[C@H]2CN(c3nnc(C)s3)CC[C@@H]2OC)cc1.O=C(O)C(F)(F)F`, the “Percent Effect” value was -18.37%.

With `O=c1[nH]c(NC2CCCC2)nc2nccc(-c3ccsc3)c12`, the “Percent Effect” value is 67.56%.

Regarding `CCOCC1CCN(C(=O)Nc2ccc3c(c2)CCCN3C)C1` (configuration not stated), the “Percent Effect” value was determined as 57.13%.

`Cc1cc(=O)n2nc(Oc3cc(Cl)cc(Cl)c3)sc2n1`: the “Percent Effect” value was -6.381%.

For `CCN(CC1CN(Cc2c(C)noc2C)CCO1)c1cccnn1` (configuration not stated), the “Percent Effect” value is recorded as -53.53%.

Turning to `c1cnn(CC2CCCN2Cc2noc(C3CC3)n2)c1` (configuration not stated), the “Percent Effect” value is given as -115.2%.

Regarding `O=C(O)C(F)(F)F.O=C(O)C(F)(F)F.OCCN1CC2(CCN(c3ccccc3)C2)C1`, the “Percent Effect” value is given as 61.64%.

`O=C(c1ccnnc1)N1CCc2onc(Cn3cccn3)c2C1`: the “Percent Effect” value is listed as -67.89%.

With `CCC1=N[C@@]2(CC[C@@H]3CN(Cc4ccccc4F)C[C@@H]32)C(=O)N1CC.O=C(O)C(F)(F)F`, the “Percent Effect” value was 37.33%.

On to `Cc1nc(NC2CCS(=O)(=O)CC2)cc(C2CCCNC2)n1` (configuration not stated), for which the “Percent Effect” value is recorded as -36.14%.

On to `CC(O)CNCc1ccccc1C(F)(F)F.Cl` (configuration not stated), for which the “Percent Effect” value is listed as -50.42%.

As for `Cc1ccc(C(CNCc2ccncc2)N2CCOCC2)s1` (configuration not stated), the “Percent Effect” value is reported as -46.8%.

On to `CCN1CC(c2ccccc2)CC2(CCN(Cc3ncc[nH]3)CC2)C1` (configuration not stated), for which the “Percent Effect” value was found to be 87.85%.

For the molecule `Cc1ccc2[nH]c(CN3CC[C@@H](N4CCN(C)CC4)[C@H](O)C3)c(C)c2c1`, the “Percent Effect” value was -45.01%.

The values above are taken from ChEMBL document CHEMBL3988442, “University of Dundee, Small-Polar-MMV Screening Library” (2021).
